Inconclusive results are not listed. Active and inactive are the calls of the source. Rule for the calls: active = hit-call score of the fitted dose curve at least 0.9, where 1 is the maximum; inconclusive = response in the unintended direction; inactive = score below 0.9.
How the values were obtained:
[1] = ACEA_AR_agonist_AUC_viability: ACEA Biosciences xCELLigence Real-Time Cell Analysis on Androgen Receptor Agonism for Viability (AID 2283775);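 for AC50: viability read 80 hours after compound addition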
Procedure, shortened: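 22Rv1 cells; impedance growth kinetics; 8-pt 1:4 dilutions from 100 uM top final, ≤0.5% DMSO; n = 2; 80 h read; AUC viability, loss-of-signal vs DMSO.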

[2] = ACEA_AR_antagonist_AUC_viability: ACEA Biosciences xCELLigence Real-Time Cell Analysis on Androgen Receptor Antagonism for Viability (AID 2283776);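 note: area under impedance growth curve at 80 h after dosing as viability; hits lower the growth signal relative to DMSO meaning cytotoxicity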
Procedure, shortened: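 22Rv1 human prostate cancer cells were seeded on electrode plates, monitored overnight, then exposed to eight 1:4 dilutions from 100 uM final. Impedance-based growth kinetics at 80 h gave an AUC viability endpoint normalized to DMSO.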

[3] = tested on: frog Estrogen Receptor (ESR2), gene 100174814; experiment: ATG_frER2_XSP1: Attagene TRANS-FACTORIAL Multi-Species (XSP1) HepG2 Assay for frog Estrogen Receptor (ESR2) (AID 2283774)
Procedure, shortened: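 HepG2, transient MRTU transfection (GAL4-UAS reporters, exogenous NR-Gal4 chimeras); 24 h compound exposure; 3 nM 6α-fluorotestosterone co-added; total RNA → RT-PCR → 6-FAM primer extension → HpaI → CE. Positive direction vs DMSO.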

[4] = tested on: frog Estrogen Receptor (ESR1), gene 398734; experiment: ATG_frER1_XSP1: Attagene TRANS-FACTORIAL Multi-Species (XSP1) HepG2 Assay for frog Estrogen Receptor (ESR1) (AID 2283777)
Procedure, shortened: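 Transient MRTU transfection, HepG2 (human liver); 24 h dosing, 3 nM 6α-fluorotestosterone co-added; RNA → RT-PCR → 6-FAM labeling → CE; upward activity vs DMSO.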

[5] = tested on: zebrafish Estrogen Receptor (ESR2A), gene 317734; experiment: ATG_zfER2a_XSP1: Attagene TRANS-FACTORIAL Multi-Species (XSP1) HepG2 Assay for zebrafish Estrogen Receptor (ESR2A) (AID 2283778)
Procedure, shortened: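 Transient transfection of HepG2 (human liver) with MRTU constructs; chemical dosing for 24 h; medium contained 3 nM 6-alpha-fluorotestosterone to partly stimulate AR. RT-PCR/CE fluorescence of reporter transcripts; positive direction vs DMSO.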

[6] = target: chicken Estrogen Receptor (ESR1), ESR1 (gene 396099) (UniProt P06212); experiment: ATG_chERa_XSP1: Attagene TRANS-FACTORIAL Multi-Species (XSP1) HepG2 Assay for chicken Estrogen Receptor (ESR1) (AID 2283779)
chicken Estrogen Receptor (ESR1), ESR1 (gene 396099), sequence (P06212 whole entry, looked up, the tested form may be a part): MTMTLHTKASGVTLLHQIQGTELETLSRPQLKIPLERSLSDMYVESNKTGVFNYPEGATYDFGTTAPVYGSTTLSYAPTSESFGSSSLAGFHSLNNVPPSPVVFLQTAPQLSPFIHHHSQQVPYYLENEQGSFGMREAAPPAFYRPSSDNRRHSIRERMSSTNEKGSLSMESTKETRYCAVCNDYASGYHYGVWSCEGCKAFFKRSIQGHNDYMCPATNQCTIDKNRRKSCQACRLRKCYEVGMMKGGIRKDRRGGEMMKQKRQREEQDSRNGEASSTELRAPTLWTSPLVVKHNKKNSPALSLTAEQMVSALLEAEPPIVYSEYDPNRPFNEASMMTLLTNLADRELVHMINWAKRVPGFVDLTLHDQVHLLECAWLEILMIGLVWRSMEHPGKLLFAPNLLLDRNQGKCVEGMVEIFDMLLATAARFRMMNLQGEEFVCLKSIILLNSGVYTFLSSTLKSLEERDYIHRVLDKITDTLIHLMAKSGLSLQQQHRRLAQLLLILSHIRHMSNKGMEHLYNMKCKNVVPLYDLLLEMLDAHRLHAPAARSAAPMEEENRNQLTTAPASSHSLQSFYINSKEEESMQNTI
Procedure, shortened: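 Read-out: fluorescent reporter mRNA fragments resolved by capillary electrophoresis after RT-PCR and HpaI digestion. Transfected HepG2 cells carried chimeric NR-Gal4 constructs, were dosed 24 h with 3 nM 6-alpha-fluorotestosterone added, and activity was fitted upward relative to DMSO.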

[7] = tested on: turtle Estrogen Receptor (ESR1), gene 101933533; experiment: ATG_trERa_XSP1: Attagene TRANS-FACTORIAL Multi-Species (XSP1) HepG2 Assay for turtle Estrogen Receptor (ESR1) (AID 2283781)
Procedure, shortened: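 Transfect HepG2 with reporter units → dose chemical 24 h (medium has 3 nM 6-alpha-fluorotestosterone) → isolate RNA, RT-PCR → FAM primer extension, HpaI digest → capillary electrophoresis; gain of signal vs DMSO.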

[8] = STM_H9_NormalizedViability: Cytotoxicity Assessment at 120 hours in the Stemina devTOX quickPredict H9 human embryonic stem cell (hESC)-based Assay (AID 2283784)
Procedure, shortened: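 Viability endpoint: background-corrected CellTiter-Fluor RFU expressed relative to the 0.1% DMSO mean on each plate. Undifferentiated H9 cells were treated with daily re-dosing and media change, and loss of signal was fitted.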

[9] = ATG_M_19_XSP1: Attagene TRANS-FACTORIAL Multi-Species (XSP1) HepG2 Assay for M19 Transcription Factor (Internal Marker) (AID 2283798)
Procedure, shortened: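 Readout is reporter mRNA induction quantified via RT-PCR, 6-FAM labeling, HpaI digestion and capillary electrophoresis, fitted in the positive direction versus DMSO baseline. Transfected HepG2 cells exposed 24 h, medium including 3 nM 6-alpha-fluorotestosterone.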

[10] = ATG_M_32_XSP1: Attagene TRANS-FACTORIAL Multi-Species (XSP1) HepG2 Assay for M32 Transcription Factor (Internal Marker) (AID 2283799)
Procedure, shortened: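 Reporter transcripts from the M32 internal-control unit measured by RT-PCR, FAM labelling, HpaI digestion and capillary electrophoresis after 24 h compound exposure of transfected HepG2, 3 nM 6-alpha-fluorotestosterone included; DMSO baseline, positive-direction fit.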

[11] = ACEA_ER_AUC_viability: ACEA Biosciences xCELLigence Real-Time Cell Analysis on Estrogen Receptor Agonism for Viability (AID 2283782);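 note: hit means loss of impedance signal meaning reduced cell growth or viability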
Procedure, shortened: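 Read-out: real-time electrical impedance (RT-CES) area under curve, loss of signal taken as reduced viability, normalized to DMSO baseline. T-47D cells, charcoal-stripped serum medium, compounds up to 100 uM final, continuous exposure, 80 h.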

[12] = target: Estrogen receptor beta (Homo sapiens) (UniProt Q92731); experiment: ATG_hERb_XSP1: Attagene TRANS-FACTORIAL Multi-Species (XSP1) HepG2 Assay for human Estrogen Receptor (ESR2) (AID 2283788)
Estrogen receptor beta (Homo sapiens), sequence (Q92731 whole entry, looked up, the tested form may be a part): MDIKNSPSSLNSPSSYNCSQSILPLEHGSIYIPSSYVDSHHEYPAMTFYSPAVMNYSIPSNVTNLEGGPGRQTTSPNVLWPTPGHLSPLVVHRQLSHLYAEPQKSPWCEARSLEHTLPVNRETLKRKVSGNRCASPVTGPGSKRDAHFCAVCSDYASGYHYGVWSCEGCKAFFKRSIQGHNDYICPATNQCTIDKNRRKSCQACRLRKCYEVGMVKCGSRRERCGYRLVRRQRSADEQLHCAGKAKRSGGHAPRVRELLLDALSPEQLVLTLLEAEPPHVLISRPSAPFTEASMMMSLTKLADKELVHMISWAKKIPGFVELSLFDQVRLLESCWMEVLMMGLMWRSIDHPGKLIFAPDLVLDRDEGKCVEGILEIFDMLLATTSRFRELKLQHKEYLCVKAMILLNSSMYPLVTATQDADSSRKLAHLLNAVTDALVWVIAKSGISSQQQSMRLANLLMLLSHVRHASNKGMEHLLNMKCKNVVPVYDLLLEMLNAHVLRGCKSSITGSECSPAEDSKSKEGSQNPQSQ
Procedure, shortened: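 Transient MRTU transfection of HepG2; ERβ–GAL4 TRANS format; 24 h dosing; 3 nM 6α-fluorotestosterone co-added; RNA → RT-PCR → 6-FAM primer extension → CE; activity vs DMSO.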

[13] = target: Estrogen receptor (Homo sapiens) (UniProt P03372); experiment: ATG_hERa_XSP1: Attagene TRANS-FACTORIAL Multi-Species (XSP1) HepG2 Assay for human Estrogen Receptor (ESR1) (AID 2283780)
Estrogen receptor (Homo sapiens), sequence (P03372 whole entry, looked up, the tested form may be a part): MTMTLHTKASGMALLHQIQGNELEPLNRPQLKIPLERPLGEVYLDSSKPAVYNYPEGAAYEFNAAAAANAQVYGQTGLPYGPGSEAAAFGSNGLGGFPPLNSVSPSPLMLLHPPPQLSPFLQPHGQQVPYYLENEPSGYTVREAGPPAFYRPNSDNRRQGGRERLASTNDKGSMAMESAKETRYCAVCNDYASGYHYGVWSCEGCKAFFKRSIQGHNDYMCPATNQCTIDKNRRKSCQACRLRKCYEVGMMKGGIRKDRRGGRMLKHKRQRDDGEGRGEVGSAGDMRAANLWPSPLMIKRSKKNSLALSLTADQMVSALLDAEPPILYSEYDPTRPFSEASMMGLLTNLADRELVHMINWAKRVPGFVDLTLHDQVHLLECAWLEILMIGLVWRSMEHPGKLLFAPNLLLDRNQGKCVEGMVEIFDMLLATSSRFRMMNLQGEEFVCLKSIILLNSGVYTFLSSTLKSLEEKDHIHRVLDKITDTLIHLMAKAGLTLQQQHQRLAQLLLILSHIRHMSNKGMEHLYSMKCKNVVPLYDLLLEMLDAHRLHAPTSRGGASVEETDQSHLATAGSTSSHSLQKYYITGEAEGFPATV
Procedure, shortened: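 Reporter transcripts from multiplexed GAL4-UAS units driven by NR-Gal4 chimeras in transiently transfected HepG2 were measured by RT-PCR with capillary electrophoresis 24 h post-dose, with 3 nM 6-alpha-fluorotestosterone present; gain-of-signal relative to DMSO.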

[14] = tested on: turtle Androgen Receptor (AR), gene 101947425; experiment: ATG_trAR_XSP1: Attagene TRANS-FACTORIAL Multi-Species (XSP1) HepG2 Assay for turtle Androgen Receptor (AR) (AID 2283786)
Procedure, shortened: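 Partial androgen stimulation is provided by 3 nM 6-alpha-fluorotestosterone in a multi-species trans-factorial panel expressing a turtle AR–GAL4 fusion in HepG2. After 24 h, reporter mRNA is measured by RT-PCR and capillary electrophoresis and fitted upward against DMSO.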

[15] = target: GAL4 Transcription Factor (Internal Marker), GAL4 (gene 855828) (UniProt P04386); experiment: ATG_GAL4_XSP1: Attagene TRANS-FACTORIAL Multi-Species (XSP1) HepG2 Assay for GAL4 Transcription Factor (Internal Marker) (AID 2283789)
GAL4 Transcription Factor (Internal Marker), GAL4 (gene 855828), sequence (P04386 whole entry, looked up, the tested form may be a part): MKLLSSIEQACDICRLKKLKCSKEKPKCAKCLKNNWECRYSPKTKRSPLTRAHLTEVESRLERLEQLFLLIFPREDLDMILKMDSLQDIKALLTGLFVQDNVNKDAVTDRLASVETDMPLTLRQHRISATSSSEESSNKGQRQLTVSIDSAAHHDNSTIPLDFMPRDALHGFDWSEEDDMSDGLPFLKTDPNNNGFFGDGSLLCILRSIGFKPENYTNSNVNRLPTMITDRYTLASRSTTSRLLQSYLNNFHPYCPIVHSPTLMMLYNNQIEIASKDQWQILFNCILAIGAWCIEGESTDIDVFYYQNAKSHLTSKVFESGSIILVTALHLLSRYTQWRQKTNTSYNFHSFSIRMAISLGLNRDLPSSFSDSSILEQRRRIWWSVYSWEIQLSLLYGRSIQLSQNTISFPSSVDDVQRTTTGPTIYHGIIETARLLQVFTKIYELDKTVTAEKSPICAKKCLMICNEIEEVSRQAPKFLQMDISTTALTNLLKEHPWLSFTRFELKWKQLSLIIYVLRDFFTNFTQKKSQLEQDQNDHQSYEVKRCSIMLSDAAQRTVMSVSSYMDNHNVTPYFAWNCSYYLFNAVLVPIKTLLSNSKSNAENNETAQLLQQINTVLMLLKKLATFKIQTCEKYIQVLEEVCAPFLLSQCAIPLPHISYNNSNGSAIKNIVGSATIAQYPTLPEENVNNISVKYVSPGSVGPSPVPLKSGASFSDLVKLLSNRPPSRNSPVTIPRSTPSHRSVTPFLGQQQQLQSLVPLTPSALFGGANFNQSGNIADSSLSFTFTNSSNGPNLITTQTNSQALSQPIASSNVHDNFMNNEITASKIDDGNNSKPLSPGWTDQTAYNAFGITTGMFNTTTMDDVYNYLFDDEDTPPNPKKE
Procedure, shortened: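 This background-control endpoint measures GAL4-driven reporter mRNA via RT-PCR and capillary electrophoresis of labelled fragments. Transiently transfected HepG2 cells were treated 24 h, with 3 nM 6-alpha-fluorotestosterone included, and gain-of-signal was fitted against DMSO.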

[16] = ATG_M_06_XSP1: Attagene TRANS-FACTORIAL Multi-Species (XSP1) HepG2 Assay for M06 Transcription Factor (Internal Marker) (AID 2283790)
Procedure, shortened: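 This background-control readout tracks M06 reporter mRNA, measured by RT-PCR and capillary electrophoresis. HepG2 cells transiently carrying the GAL4-UAS reporter panel were dosed for 24 h with 3 nM 6-alpha-fluorotestosterone added for partial AR stimulation; increases were scored relative to DMSO.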

[17] = ATG_M_61_XSP1: Attagene TRANS-FACTORIAL Multi-Species (XSP1) HepG2 Assay for M61 Transcription Factor (Internal Marker) (AID 2283797)
Procedure, shortened: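 Background-control readout: reporter transcripts measured by RT-PCR and capillary electrophoresis 24 h after dosing transiently transfected HepG2 multi-reporter cells, with 3 nM 6-alpha-fluorotestosterone present. Fitted in the positive direction relative to DMSO.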

[18] = target: Peroxisome proliferator-activated receptor gamma (Homo sapiens) (UniProt P37231); experiment: ATG_hPPARg_XSP1: Attagene TRANS-FACTORIAL Multi-Species (XSP1) HepG2 Assay for human Peroxisome Proliferator-activated Receptor gamma (PPARg) (AID 2283800)
Peroxisome proliferator-activated receptor gamma (Homo sapiens), sequence (P37231 whole entry, looked up, the tested form may be a part): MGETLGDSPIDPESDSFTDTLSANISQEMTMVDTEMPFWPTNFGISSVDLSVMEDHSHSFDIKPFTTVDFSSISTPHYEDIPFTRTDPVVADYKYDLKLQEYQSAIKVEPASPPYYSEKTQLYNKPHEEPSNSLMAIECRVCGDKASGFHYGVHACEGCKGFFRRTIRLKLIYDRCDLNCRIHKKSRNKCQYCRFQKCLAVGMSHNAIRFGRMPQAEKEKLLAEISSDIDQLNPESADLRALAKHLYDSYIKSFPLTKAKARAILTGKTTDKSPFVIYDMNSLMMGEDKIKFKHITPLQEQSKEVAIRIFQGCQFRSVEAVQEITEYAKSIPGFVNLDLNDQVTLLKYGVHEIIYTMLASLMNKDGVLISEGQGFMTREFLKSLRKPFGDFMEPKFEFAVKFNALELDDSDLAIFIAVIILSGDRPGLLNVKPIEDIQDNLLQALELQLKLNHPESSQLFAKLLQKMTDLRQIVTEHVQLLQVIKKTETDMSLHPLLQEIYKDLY
Procedure, shortened: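 Reporter mRNA induction, measured by RT-PCR with capillary electrophoresis 24 h after dosing, scored as gain over DMSO. Transfected HepG2 cells express exogenous NR-Gal4 chimeras driving GAL4-UAS reporters; medium includes 3 nM 6-alpha-fluorotestosterone.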

Measured: AC50

CCCSC(=O)N(CCC)CCC
inactive: [1] | [2]

CCCCOC(=O)c1ccccc1C(=O)OCc1ccccc1
active: [3] 9.27 µM | [1] 50 µM | [2] 24.7 µM | [4] 7.32 µM | [5] 7.24 µM | [6] 7.78 µM | [7] 9.3 µM | [8] 34 µM
inactive: [9] | [10]

Clc1ccc(C(c2ccc(Cl)cc2)C(Cl)(Cl)Cl)cc1
inactive: [2] | [8] | [12] | [9] | [10]
active: [3] 4.09 µM | [1] 8.63 µM | [4] 1.31 µM | [5] 17.6 µM | [6] 2.52 µM | [7] 3.31 µM | [11] 28.4 µM

CC(C)N(Cc1ccccc1)C(=O)C(C)(C)C
inactive: [1]

Cn1cc(-c2ccccc2)c(=O)c(-c2cccc(C(F)(F)F)c2)c1
active: [1] 50 µM | [2] 50 µM

ClC1=C(Cl)C2(Cl)C3C(Cl)C=CC3C1(Cl)C2(Cl)Cl (configuration not stated)
active: [1] 25 µM | [2] 22 µM | [11] 50 µM

Cc1cc(N=Nc2ccccc2C)ccc1N
active: [1] 66.1 µM | [2] 42.2 µM | [11] 50 µM

[As]#[In]
inactive: [1]

Nc1ccc(Cc2ccc(N)cc2)cc1
inactive: [1]

CCC[CH2][Sn]([Cl])([CH2]CCC)[CH2]CCC
active: [3] 0.528 µM | [1] 0.567 µM | [11] 0.767 µM | [8] 0.642 µM
inactive: [4] | [5] | [13] | [9]

CCCCCOC(=O)c1ccccc1C(=O)OCCCCC
active: [3] 27.3 µM | [1] 30 µM | [6] 27 µM | [13] 24.2 µM | [7] 26.8 µM | [18] 31.9 µM
not listed: [2] | [8] | [9] | [11]
inactive: all other assays above

Source: PubChem BioAssay (EPA / NIEHS)
